PubChem BioAssay (NCI)
The panel holds about 83,000 compounds, 20% with a hit somewhere; the sample as a whole holds those more often.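 Plates (96-well) were seeded with cells, treated with compound at one concentration, and incubated for 48 hours before percent growth was determined.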 Values without a mark were called inactive. The source made the active and inactive calls. Rule for the calls: active = growth percent below 10; inactive = the rest.

Legend:
Assay in all cases: NCI-60 one-dose screen, 48 h (100 = growth as untreated, 0 = no growth, -100 = all killed)
Details in all cases: 10 µM unless noted
[1] = system: T-47D breast
[2] = system: BT-549 breast
[3] = system: MDA-MB-435 melanoma
[4] = system: SW-620 colon
[5] = system: MCF7 breast
[6] = system: HCT-116 colon
[7] = system: HCC-2998 colon
[8] = system: KM12 colon

Row | SMILES | growth [1] | growth [2] | growth [3] | growth [4] | growth [5] | growth [6] | growth [7] | growth [8]
1 | CC12CC(C#N)CCC1O2 (configuration not stated) | 116% | 111% | 121% | 97.3% | 97.9% | 108% | 114% | 113%
2 | C[N+](C)(C)CCOC(OCC[N+](C)(C)C)(c1ccccc1)c1ccccc1 | 106% | 101% | 121% | 103% | 92.8% | 105% | 97% | 
3 | CCNCCNc1cc(-c2ccc(Cl)cc2)c(C#N)c2nc3ccccc3n12 | -60% (active) | -33.4% (active) | -85.7% (active) | -71.9% (active) | -22.8% (active) | -78% (active) | 4.11% (active) | 27.8%
4 | O=C1c2ccccc2C(=O)c2cc(Cn3cc[n+](Cc4ccc5ccccc5c4)c3)ccc21 | 70.1% | 60.1% | 84.8% | 84.2% | 59.2% | 84.3% | 79.1% | 77.8%
5 | CCCN1CCN(c2ccc3nc(-c4ccc5nc(-c6cc(OC)c(OC)c(OC)c6)[nH]c5c4)[nH]c3c2)CC1 | 65.9% | 83.2% | 55.1% | 75.7% | 23.8% | 55.1% | 94.2% | 77%
6 | COc1cccc(/C=C2\COc3ccc(O)cc3C2=O)c1OC | 74.8% | 57.8% | 19.7% | 30.5% | 12.2% | 34.3% | 94.1% | 7.8% (active)
7 | N#C/C=C(\c1ccc([N+](=O)[O-])cc1)n1nnc2cc(Cl)c(Cl)cc21 | 28.5% | 33.7% | 7.64% (active) | -34.8% (active) | 1.7% (active) | -52.7% (active) | 19.9% | -81.1% (active)
8 | O=C(NCc1cn(Cc2cccc(Oc3ccccc3)c2)nn1)c1cccnc1NCc1ccc(Cl)cc1 | 31.9% | 41.1% | -2.51% (active) | 36.9% | 14.9% | 22.1% | 9.38% (active) | 
9 | CN(C)c1ccc(/C=N/NC(=O)COc2cc(=O)n(C)c3ccccc23)cc1 | 97.6% | 108% | 101% | 104% | 89.4% | 101% | 116% | 109%
10 | CCCCOc1nc2ccc(Cl)cc2cc1/C=C/C(=O)/C=C1/CC(c2cc3cc(Cl)ccc3nc2OCCCC)Nc2ccccc2N1 (configuration not stated) | 83.5% | 96.6% | 104% | 98.7% | 74.2% | 97.6% | 91.5% | 101%
11 | COC(=O)Nc1nc2ccc(C(=O)C3CC3)cc2[nH]1 | 57.1% | 74.9% | -63.7% (active) | 20.6% | 4.01% (active) | 9.29% (active) | -12.7% (active) | -0.0812% (active)
12 | C=C(Cl)COC(=O)C(C)(C)O | 99.1% | 104% | 104% | 107% | 93.3% | 99.4% | 102% | 102%
13 | CCOC(=O)C1=C(C)NC(SCc2nnc(-c3ccc(Cl)cc3)o2)=NC1c1ccc(Cl)cc1Cl (configuration not stated) | 47.4% | 89.7% | 69% | 66.2% | 32% | 28.8% | 84.5% | 63.4%
14 | CCOC(=O)Cc1csc2nc(-c3ccccc3)nn12 | 92.9% | 127% | 113% | 98.5% | 96.5% | 98.2% | 103% | 105%
15 | N=C(N)c1ccc(-c2ccc(-c3ccc(Cl)cn3)s2)cc1 | 55.4% | 82.6% | -52.6% (active) | -28.3% (active) | -44.4% (active) | -67.6% (active) | -61.5% (active) | 1.88% (active)
16 | CC(/C=N/NC(=O)c1cc(-c2ccco2)[nH]n1)=C\c1ccccc1 | 96.6% | 101% | 89.9% | 101% | 99.8% | 99.3% | 106% | 93.9%
17 | Cc1ccc(NSc2ccccc2[N+](=O)[O-])cc1 | 27.3% | 34.1% | -26.2% (active) | 26.9% | 30.4% | 20.3% | 31.4% | 20.3%

Row | SMILES | growth [1] | growth [2] | growth [3] | growth [4] | growth [5] | growth [6] | growth [7] | growth [8]
18 | Cn1ccc(Cc2cnc(N)s2)n1 | 101% | 102% | 101% | 98.9% | 101% | 108% | 100% | 103%
19 | COc1cc(/C=C/C(=O)c2cccc(-n3cc(-c4ccc(Cl)cc4)[nH]c3=O)c2)cc(OC)c1OC | 41.1% | 86.2% | 27.1% | -19.4% (active) | 11.9% | -45.7% (active) | 75.8% | 46%
20 | COc1cc2c(cc1OC)-c1ccc3cc4c(cc3c1N(CCCn1ccnc1)C2)OCO4 | -18.4% (active) | 32.1% | 61.1% | 39.3% | 14% | 20% | 82.8% | 76.1%
21 | CCOC(=O)C1C(=O)C=C(c2cnccn2)CC1c1ccc(OC)c(OC)c1 (configuration not stated) | 83.5% | 71.5% | 106% | 106% | 93.1% | 79.7% | 99% | 102%
22 | Cc1cc(-c2ccc(N(C)C)cc2)c2sc(=O)[nH]c2n1 | 67.6% | 74.6% | 4.12% (active) | 38.3% | 28.4% | 50.1% | 77.5% | 39%
23 | C=C1C(=O)O[C@H]2[C@H]1CC/C(COC(=O)/C=C\C(=O)NCc1ccc(Cn3c(=O)sn(-c4ccc(Cl)cc4)c3=O)cc1)=C\CC[C@@]1(C)O[C@@H]21 | -44.1% (active) | -40.9% (active) | -80.3% (active) | -65.7% (active) | -52% (active) | -66% (active) | -76.8% (active) | -72.7% (active)
24 | NC(N)=N/N=C/CO | 108% | 96.7% | 106% | 106% | 98.3% | 94.1% | 119% | 102%
25 | C=C1C(=O)O[C@H]2[C@H]1CC/C(COC(=O)/C=C\C(=O)NCc1ccc(Cn3c(=O)sn(-c4ccc(OC)cc4)c3=O)cc1)=C\CC[C@@]1(C)O[C@@H]21 | -51.6% (active) | -51.8% (active) | -65.8% (active) | -53.6% (active) | -51.4% (active) | -65.5% (active) | -75.7% (active) | -64.5% (active)
26 | C(=C\c1nc2ccccc2[nH]1)/c1nc2ccccc2[nH]1 | 78.2% | 118% | 104% | 108% | 74.4% | 104% | 88.4% | 98.1%
27 | Cn1ccnc1C(=O)/C=C/c1ccc(C(=O)Nc2ccc(S(F)(F)(F)(F)F)cc2)cc1 | 27.8% | 39.6% | 39.2% | 12.5% | 12.5% | 3.62% (active) | 5.66% (active) | 16.6%
28 | CC(=O)OCCc1ccccc1 | 66.7% | 107% | 104% | 105% | 103% | 94.7% | 87% | 150%
29 | CCN(CC)CCCNC(=O)c1ccc(N)cc1O | 107% | 98.7% | 117% | 96.2% | 96.8% | 94.7% | 78.8% | 106%
30 | CCOC(=O)N1CCc2c(sc3c2C(=O)N[C@H](c2ccc(OC)cc2)N3)C1 | 79% | 108% | 98.7% | 99.6% | 97.7% | 93.3% | 104% | 102%
31 | C=C1C(=O)O[C@H]2[C@H]1CC/C(COC(=O)/C=C\C(=O)NCc1ccc(Cn3c(=O)sn(-c4ccc(C#N)cc4)c3=O)cc1)=C\CC[C@@]1(C)O[C@@H]21 | -59.9% (active) | -57.5% (active) | -79.6% (active) | -64% (active) | -51.8% (active) | -55.7% (active) | -79.1% (active) | -71.7% (active)
32 | NC(N)=N/N=C(/c1ccccc1)c1ccccc1F | 3.86% (active) | 70.8% | -56% (active) | 40% | 15.9% | -28.7% (active) | 2.85% (active) | 13.8%
33 | N#Cc1c(-c2ccc(C(F)(F)F)cc2)cc(N2CC(O)C2)n2c1nc1ccccc12 | 36.1% | 37.9% | 83.7% | 82.8% | 81.6% | 55.4% | 95.6% | 74.2%
